# Assay outcomes as filed in PubChem.
# CF NFkB inh – inhibitors of PAF-induced NF-kB signaling, primary screen, cell-based, GFP fluorescence, uHTS; KKLEB NF-kB-GFP reporter, GFP fluorescence overnight; hit rate 0.86% among 360,000; AID 588850, 2011; inhibition, % at 5 µM;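 active = at least 50% inhibition at 5 µM, scaled per plate between neutral and stimulator controls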;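 note: PAF is a Pseudomonas aeruginosa culture filtrate used as stimulus; plate controls were PAF-stimulated DMSO wells for no effect and unstimulated DMSO wells for full effect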
# TROY NFkB inh – inhibitors of TROY-driven NF-kB signaling, primary screen, Q293 LMP1-TROYcd cells, NF-kB luciferase, uHTS | AID 1347056, 2019 | Q293 LMP1-TROYcd NF-kB luciferase reporter, 4 h | hit rate 0.98% among 360,000 | inhibition, % at 10 µM;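 active = compounds whose plate-normalised and pattern-corrected inhibition of the luciferase reporter signal at the single screening dose is 50% or more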
# Peg3 promoter – Peg3 promoter-driven luciferase inhibitors, primary screen, cell-based, HeLa, luciferase luminescence. inhibition, % at 20 µM. HeLa PEG-Prom luciferase reporter, overnight. hit rate 1.7% among 360,000;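 active = inhibition of at least 50% at 20 µM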
# TWEAK Fn14 block – inhibitors of TWEAK-Fn14 signaling, primary screen, luciferase reporter cells, uHTS; TWEAK-stimulated Fn14 reporter cells, luciferase luminescence, 8 h; inhibition, % at 10 µM; hit rate 2% among 360,000; in the data active = inhibition above about 50%
# KKLEB cytotox – cytotoxicity in KKLEB CF airway cells, primary screen, cytotoxicity control for CF NF-kB inhibitor project, cell-based, uHTS, fluorescence assay plates. KKLEB CF airway cells viability, ATPlite luminescence, overnight; hits give low values; cells stimulated with P. aeruginosa culture filtrate. activity change (cytotoxicity), % at 5 µM. hit rate 0.36% among 360,000. AID 602141, 2011;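 active = corrected activity change at or below -50% at 5 µM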
# HIF-2a block – HIF-2a reporter inhibitors, primary screen, luminescence, 786-0 RCC cells. 786-0 RCC cells HIF-2a reporter, luciferase luminescence, overnight. inhibition, % at 18.8 µM. hit rate 0.72% among 360,000;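 active = inhibition of the luminescence signal of 40% or more relative to plate controls, in a single-dose primary screen at 18.75 µM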
# Active calls of the source: *; . = no result given. The list is not random: actives were taken first. Their share in the collection is about 4%.
SMILES,CF NFkB inh,TROY NFkB inh,Peg3 promoter,TWEAK Fn14 block,KKLEB cytotox,HIF-2a block
CCc1ccccc1NS(=O)(=O)c1ccc2[nH]cc(C(=O)NCc3ccco3)c(=O)c2c1,-29,-1,-4,-2,5,8
CC(C)Oc1ccc(C(CC(=O)NCc2ccco2)c2ccccc2)cc1 (configuration not stated),3,4,21,19,-15,3
O=C1C2C3C=CC(CC3)C2C(=O)N1c1ccccc1 (configuration not stated),5,6,8,-8,2,15
Cc1ccc(/C=N/NC(=O)Cn2nnc(N)n2)o1,-5,-1,-1,87*,6,11
COc1cccc(Nc2nc(C(N)CC(C)C)cs2)n1 (configuration not stated),-17,5,12,0,-8,-1
CC(=O)ON=C1C=CC(=C(C#N)c2ccccc2)C=C1,80*,23,29,48,-39,-17
CCOC(=O)c1c(-c2ccc(C)o2)csc1NC(=O)CSc1nnc(C)s1,5,-2,20,0,-13,0
C=CCn1c(-c2ccc(OC)cc2)csc1=Nc1c(C)n(C)n(-c2ccccc2)c1=O,-10,11,15,10,7,15
Cc1c(OC(C)C(=O)O)ccc2c3c(c(=O)oc12)CCCC3 (configuration not stated),0,-6,1,56*,2,16
COc1ccccc1NC(=O)Cn1ccn(-c2cccc3ccccc23)c(=O)c1=O,8,-4,17,7,10,8
COc1ccc(S(=O)(=O)N(C)CC(=O)Nc2ccccc2C(F)(F)F)cc1OC,-6,.,13,74*,2,9
O=C(Nc1ccc(C(F)(F)F)cc1)N1CCN(C(=O)c2ccco2)CC1,-11,-17,17,11,4,-2
CC(=O)NS(=O)(=O)c1ccc(NC(=O)c2ccc(-n3nc(C)cc3C)cc2)cc1,-16,-14,5,-2,6,12
CC(C)(C)C(=O)OCOC(=O)[C@@H]1N2C(=O)[C@@H](N=CN3CCCCCC3)[C@H]2SC1(C)C,10,-13,5,-47,1,7
O=C(CNC(=O)c1ccco1)N=Nc1c(O)[nH]c2ccc(Br)cc12,-1,-40,-20,5,-4,-10
Cc1cccc(NC(=O)NCC2CCN(c3ccc(S(=O)(=O)N4CCOCC4)cc3)CC2)c1,-2,54*,7,-6,-1,1
COc1ccc(NC(=O)C(C)Sc2nnc(C3CC3)n2C2CC2)cc1 (configuration not stated),1,5,-1,-8,3,5
CC(NC(=O)/C(C#N)=C/c1ccc([N+](=O)[O-])o1)c1ccccc1 (configuration not stated),-52,5,103*,5,18,78*
Cc1ccc(NC(=O)c2nc[nH]c2C(=O)N2CCN(C(=O)OC(C)(C)C)CC2)cc1,-12,12,-10,-6,16,-17
CN(Cc1ccccc1)C(=O)c1ccc(Nc2nc(C(N)Cc3ccc(C(F)(F)F)cc3)cs2)nc1 (configuration not stated),29,27,95*,28,-20,-5
O=C(CCCN1C(=O)/C(=C\c2ccccc2)SC1=S)Nc1ccc(O)cc1C(=O)O,4,35,-13,2,0,15
O=C(Nc1cccc(S(=O)(=O)N2CCCCC2)c1)c1ccccc1NS(=O)(=O)c1ccc(F)cc1,44,54*,37,58*,-19,4
CCCCCCCCCCCCCCCC[N+](C)(C)CCN(Cc1ccc(OC)cc1)c1ncccn1,7,39,105*,12,18,86*
CCCCNS(=O)(=O)CCNCCc1ccccc1,7,10,7,-13,-6,-5
Cc1cc(C)c2c(c1)/C(=N/Nc1ccc(S(N)(=O)=O)cc1[N+](=O)[O-])CCC2,22,15,61*,-69,-19,8
SMILES,CF NFkB inh,TROY NFkB inh,Peg3 promoter,TWEAK Fn14 block,KKLEB cytotox,HIF-2a block
CCOc1ccc(OCCC(=O)NNC(=O)c2cc(C)oc2C)cc1,12,11,3,-20,-11,9
Cc1ccc(S(=O)(=O)N2[C@@H](c3ccc(Cl)cc3)C(C(=O)O)=CC[C@H]2c2ccc(Cl)c(Cl)c2)cc1,2,63*,5,26,23,11
COC(=O)c1ccc(CNC(=O)Cn2cnc3c(OCc4ccccc4)ncnc32)cc1,-25,-9,84*,-27,2,-6
COc1c(C(=O)Nc2ccc(Cc3ccncc3)cc2)ccc2ccccc12,0,57*,-93,39,-2,-166
CC(=O)NNc1nc2ccccc2s1,-3,83*,4,89*,3,11
Cc1ccc(CS(=O)(=O)c2ccc(C(=O)N3CCN(c4ccccn4)CC3)cc2[N+](=O)[O-])cc1,36,42,19,50*,-42,10
CCNC(=S)NNC(=O)c1csc2c1CCC(C)C2 (configuration not stated),-3,-14,-66,-24,5,-77
CSCCC(NC(=O)CCC(=O)OCC(=O)[C@@]1(O)CCC2[C@@H]3CCC4=CC(=O)C=C[C@]4(C)C3[C@@H](O)C[C@@]21C)C(=O)O (some centres not stated),72*,-2,-15,-21,38,2
O=C(Nc1cccc(-c2nnc(-c3ccccc3)o2)c1)c1ccc(Br)o1,-20,58*,1,40,15,-92
CC(C)(C)OC(=O)NCc1ccc(CNC(=O)c2[nH]cnc2C(=O)Nc2ccccc2F)cc1,18,40,39,54*,-6,3
Cc1c(C2(O)CCCCC2)[nH]c2cc(C(F)(F)F)ccc12,8,-11,18,25,-1,-56
COCCn1c(N2CCCC2)nc2c1c(=O)[nH]c(=O)n2C,13,22,7,9,-10,7
O=C(Cc1cc(=O)[nH][nH]1)N/N=C/C=C/c1ccccc1,5,3,-20,62*,1,-9
Cc1cccn2c(=O)c3cc(C(=O)NC4CCCCC4)c(=N)n(Cc4ccccc4)c3nc12,27,5,54*,-17,-12,6
COc1ccc(C2(O)CCN(CC(=O)Nc3nc(-c4ccccc4)cs3)CC2)cc1,-15,46,43,83*,4,1
COC(=O)/C=c1\sc2ncnn2c1=O,8,.,12,74*,4,7
CCOC(=O)C1CCN(c2ncnc3c2cnn3C)CC1,-2,10,8,8,6,13
CSc1nnc2c(n1)c(C)nn2-c1ccc(C)cc1,-17,-24,-167,-13,4,-131
Cc1nc2cc(-c3ccccc3)nn2c(N)c1-c1ccccc1,-9,73*,-101,74*,-26,-118
